TDP1 cell CPT: DT40-hTDP1 cell growth loss with CPT; chicken DT40 Tdp1-/-;hTDP1 cells + 20 nM CPT, ATP luminescence, 48 h; Potency, µM (series often up to 46.2 µM), without a hit: at the highest dose activity change, negative = growth inhibition, usual class: inhibitors; AID 686979; 12% of 420,000 active; note: potency is the fitted concentration of half-maximal effect; nearly all actives have a fitted effect of over 55% in size
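Chicken DT40 Tdp1-/- cells stably complemented with human TDP1 were seeded at 400 cells/well in medium containing 20 nM camptothecin, exposed to pin-transferred compounds, and grown at 37 °C for at least 48 hr. Viability was read as ATP luminescence.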
IL-1B inflam inh: blocks inflammasome-driven IL-1 beta release | THP-1 LPS/ATP IL-1B secretion, AlphaLISA, 16 h; hits give low values | 4.7% of 360,000 active | activity change, % at 57.5 µM | AID 743279; in the data active = activity change below about -50%; inconclusive = mostly about -30% to -49%
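THP-1 cells pretreated 1 hr with compounds (up to 57.5 uM final), then stimulated with LPS (250 ng/mL final) plus ATP (1.25 mM final); secreted IL-1B measured by AlphaLISA after 16 hr, decreased signal indicating inhibition.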
HT1080NT lethal: kills 2HG-producing HT-1080-NT fibrosarcoma cells; HT-1080-NT fibrosarcoma viability, CellTiter-Glo ATP luminescence, 48 h; Potency, µM (series often up to 46.1 µM), for inactives: top-dose activity, negative = less viability, actives largely listed as cytotoxic; 1.6% of 360,000 active; AID 686970;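 note: NT is the 2HG producing partner of a matched IDH1 knockdown line; potency is the fitted concentration of half-maximal effect; 0% = DMSO-treated cells and -100% = media-only wells without cells; nearly all actives have a fitted effect of over 55% in size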
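A 48-hour cytotoxicity screen used HT-1080-NT cells plated 2 hours before compound delivery. ATP-based CellTiter-Glo luminescence measured viability, normalized to DMSO and no-cell controls.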
ELG1 repair inh: ELG1-dependent DNA repair inhibition. AID 504467. Potency, µM (doses to about 46.1 µM), inactives show top-dose activity change, negative = inhibition, actives largely listed as inhibitors. HEK293T ELG1-luciferase reporter, luminescence, 16 h; DNA damage induced by 5-fluorouridine. 2.3% of 330,000 active; note: potency is the fitted concentration of half-maximal effect; nearly all actives have a fitted effect of over 55% in size
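Step one: seed 2,000 cells per well. Step two: pin-transfer compound or DMSO alongside 5-fluorouridine. Step three: incubate 16 hr, 37 °C, 5% CO2. Step four: add ONE-Glo, wait 30 min, read luminescence.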
HT1080 IDH1KD tx: HT-1080 IDH1 knockdown cell toxicity (counter line) | HT-1080 IDH1 knockdown viability, ATP luminescence, 48 h | Potency, µM (series often up to 46.1 µM), for the others: at the highest dose activity, negative = toxicity, most hits filed as cytotoxic | 2% of 360,000 active;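 note: potency is the fitted concentration of half-maximal effect; 0% = DMSO wells and -100% = cell-free medium wells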
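Cytotoxicity counter-line: IDH1KD HT-1080, 48 h, CellTiter-Glo. Curves classed by r2, magnitude and activity.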
DT40 TDP1 no CPT: qHTS for Inhibitors of human tyrosyl-DNA phosphodiesterase 1 (TDP1): qHTS in cells in absence of CPT; DT40 Tdp1-/- hTDP1 cells, no CPT, ATP luminescence, 48 h; Potency, µM (series often up to 46.2 µM), without a hit: at the highest dose activity change, negative = growth inhibition, usual class: inhibitors; 15% of 420,000 active; AID 686978, 2013; note: potency is the fitted concentration of half-maximal effect; nearly all actives have a fitted effect of over 55% in size
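No-CPT arm: Tdp1-/-;hTDP1 DT40 cells (400/well) plus compounds, incubated ≥48 hr at 37 °C. Readout CellTiter-Glo luminescence.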
* = called active by the depositor; ? = inconclusive; . = no result shown. The list is not random: actives were taken first. Their share in the collection is about 19%. Unless noted, calls come from the whole dose curve; as a rule, active = well fitted curve in the direction sought with a large enough effect; inconclusive = small, poorly fitted or top-dose-only effect, or another doubt; inactive = no such curve, though single readings can be large; an effect the other way counts as inactive or inconclusive. Unless noted, % is set by controls: 0 for no effect and ±100 for the full control effect.

SMILES	TDP1 cell CPT	IL-1B inflam inh	HT1080NT lethal	ELG1 repair inh	HT1080 IDH1KD tx	DT40 TDP1 no CPT
Cc1ccc(NC(=O)Cn2cnc3c2c(=O)n(C)c(=O)n3C)cc1C	-16%	.	.	.	.	-24%
O=S(=O)(c1ccccc1Cl)N1CCN(c2nc(-c3cccs3)nc3ccccc23)CC1	7.9µM*	.	29%	.	8%	10µM*
COc1cccc(CN2CC(C(=O)NCCC3=CCCCC3)CCC2=O)c1 (centres undefined)	?	24	1%	26%	1%	?
CCCCCCCn1c(=O)c(C(=O)OC)c(N)c2ccccc21	3.3µM*	-59*	?	?	?	3.3µM*
COc1ccccc1CN1CCCC2(CCN(C(=O)c3c(C)noc3C)CC2)C1	6%	.	.	.	.	-5%
CCCCCN(C(=O)CCC(=O)OCCOc1cccc(Cl)c1)c1c(N)n(CCCC)c(=O)[nH]c1=O	?	-7	3%	-19%	-5%	13µM*
O=C(CC[C@H]1O[C@@H](n2ccc(=O)[nH]c2=O)[C@H](O)[C@@H]1O)N[C@H](Cc1ccccc1)C(=O)NCC1CCCCC1	-10%	7	?	.	7%	-11%
COc1ccc(-n2c(SCC(=O)NCC3CCCO3)nc3ccccc3c2=O)cc1Cl (centres undefined)	8.2µM*	-10	-3%	.	1%	21µM*
CC(Oc1ccc(Cl)cc1Cl)C(=O)Nc1ccc(O)cc1 (centres undefined)	-23%	-66*	-19%	?	0%	?
Clc1cccc(N2CCN(c3c4c(nc5nncn35)CCC4)CC2)c1	18µM*	.	.	.	.	7.3µM*
CCOc1ccc(CCNC(=O)c2ccc(CSCc3ccccc3C)o2)cc1OCC	16µM*	.	.	.	.	16µM*
COc1ccc(C2CCc3cc4c(cc3C2=NO)OCO4)cc1OC (centres undefined)	?	-5	-1%	.	-23%	15µM*
CC(C)NC(=O)C1(C)CCN1C(=O)C(c1ccccc1)c1ccccc1 (centres undefined)	-9%	17	29%	.	-3%	-15%
COc1cccc(NC(=O)CN(C)C(=O)c2cc(S(=O)(=O)N3CCCCC3)ccc2Cl)c1	?	7	0%	-4%	4%	?
Cc1ccc(NC(=O)Nc2nnc(N3CCCC3)s2)cc1C	-1%	.	.	.	.	-11%
O=C(CSc1nc2ccccc2o1)Nc1cc(C(F)(F)F)ccc1N1CCOCC1	?	-50*	-14%	-17%	?	?
CS(=O)(=O)c1ccc(C(=O)OCC(=O)NC(=O)C2COc3ccccc3O2)cc1[N+](=O)[O-] (centres undefined)	16µM*	-59*	7%	?	0%	18µM*
CN1CCCCC1(C)C(=O)NCc1ccc(F)cc1 (centres undefined)	-1%	32	26%	.	24%	7%
CCOC(=O)c1cc(CC)sc1NC(=O)CN1CCN(C(=O)c2ccco2)CC1	?	-2	-13%	-19%	-26%	-22%
COC(=O)c1cc(C(=O)OCC(=O)N2c3ccccc3NC(=O)C2(C)C)cc([N+](=O)[O-])c1	2%	-17	0%	-7%	0%	-7%
Cn1cc(C(=O)N/N=C/c2cccc(O)c2)ccc1=O	0%	5	10%	-2%	7%	-8%
CC(=O)c1ccc(N2CCN(C(=O)CNS(=O)(=O)c3ccc4c(c3)OCCCO4)CC2)c(F)c1	?	-4	-2%	-21%	-1%	?
CCOC(=O)c1c(N)n(C2CC(C)(C)NC(C)(C)C2)c2nc3ccccc3nc12	?	-65*	?	-11%	?	-27%
COc1ccccc1N1CCN(c2ccc([N+](=O)[O-])cc2Cl)CC1	15µM*	0	?	?	?	12µM*
COc1ccc(-c2sc3cc4c(cc3c2-c2ccc(OCCN3CCCCC3)cc2)OCO4)cc1	16µM*	6	-3%	-2%	1%	21µM*
SMILES	TDP1 cell CPT	IL-1B inflam inh	HT1080NT lethal	ELG1 repair inh	HT1080 IDH1KD tx	DT40 TDP1 no CPT
CC(=O)Nc1nnc2n1CCS2	-9%	.	.	.	.	-2%
O=C(Nc1ccc(Cl)c(S(=O)(=O)N2CCCCC2)c1)c1ccncc1	15µM*	-5	?	?	-13%	13µM*
CC(C)CCN(C(=O)CCSc1ccc(F)cc1)c1c(N)n(Cc2ccccc2)c(=O)[nH]c1=O	?	-10	0%	2%	-20%	?
Cc1ccc(CNCc2cc(Cl)ccc2O)cc1	?	?	-6%	9%	0%	?
Cc1ccc(S(=O)(=O)NCCc2nnc3ccc(SCc4cccc(F)c4)nn23)cc1	15µM*	.	.	.	.	23µM*
Cc1ccc(/C=N/NC(=O)c2c(C)nc3ccc(Br)cn23)cc1	0.73µM*	71	1.3µM*	-4%	0.58µM*	0.58µM*
COc1ccccc1C(=O)NNC(=O)c1ccccc1Br	-7%	34	2%	?	8%	8%
Cc1nc2cc(-c3cccc(F)c3)nn2c(C)c1CCC(=O)NC(C)c1ccc2c(c1)OCCO2 (centres undefined)	16µM*	-7	-17%	?	1%	?
CC(C)(C)OC(=O)N1CCC(c2c(C(=O)N3CCC(c4ccccc4)C3)cnn2-c2cccc(Cl)c2)CC1 (centres undefined)	18µM*	.	.	.	.	15µM*
NC(c1ccccc1)c1csc(NC(=O)NCC2CCCCC2)n1 (centres undefined)	-84%	-19	?	.	?	-76%
O=c1c2ccccc2nc(N2CCN(c3cccc(Cl)c3)CC2)n1-c1ccccc1	3.7µM*	.	.	.	.	2.9µM*
COCCNc1nc2nonc2nc1N(C)Cc1cccc2cnccc12	-24%	21	-21%	2%	-7%	-23%
COc1ccc(CCNCC(=O)Nc2ccccc2C(F)(F)F)cc1	?	-6	3%	-9%	-13%	?
O=C(c1cc(-c2ccc(Cl)cc2)nc2ccccc12)N1CCC1	18µM*	-7	-6%	-9%	-13%	16µM*
O=C(N/N=C/c1cc2c(cc1Br)OCO2)c1ccccn1	-8%	-7	1%	?	-16%	?
